From PubChem BioAssay (EPA / NIEHS)
Activity calls are given as the source filed them. How the source made its calls: active means hit-call score of the fitted dose curve at least 0.9, where 1 is the maximum; inactive means score below 0.9.

Read-out: Keratin 19 (KRT19), KRT19 (gene 3880)
Assay: LTEA_HepaRG_KRT19: Life Technologies and Expression Analysis (LTEA) Assay for Keratin 19 (KRT19) using HepaRG (AID 2283512)
Settings: mRNA level, 48 h; actives raise or lower the signal
Method in brief: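 HepaRG, 48 h chemical exposure, 8-pt half-log CRC from 100 uM, 0.5% DMSO vehicle, duplicates. Readout: TaqMan qRT-PCR of KRT19 mRNA, housekeeping-normalized (ACTB/GAPDH/POLR2A). Bidirectional fit vs DMSO baseline.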

Q: With `C#C[C@]1(O)CC[C@H]2[C@@H]3CCC4=CC(=O)CC[C@@H]4[C@H]3CC[C@@]21CC` as the compound, how does the outcome read?
A: inactive

Q: Which outcome does the source give for `O=C(O)c1ccccc1` here?
A: inactive

Q: With `COC(=O)c1ccccc1C(=O)O` as the compound, how does the outcome read?
A: inactive

Q: For `CC(C)(C)[C@@H](O)[C@@H](Cc1ccc(Cl)cc1)n1cncn1`, which outcome is on record?
A: inactive

Q: How did the AC50 turn out when `c1ccc2[nH]c(-c3cscn3)nc2c1` was run?
A: 35.2 µM (active)

Q: How did the AC50 turn out when `N[C@@H](Cc1cc(I)c(Oc2ccc(O)c(I)c2)c(I)c1)C(=O)O` was run?
A: 0.0152 µM (active)

Q: `CCOC(=O)c1ccc(O)cc1` was tested. Which outcome did it give?
A: inactive

Q: How did the AC50 turn out when `O=C(Nc1ccc([N+](=O)[O-])cc1Cl)c1cc(Cl)ccc1O` was run?
A: 1.48 µM (active)

Q: For `COC(=O)c1ccc(I)cc1S(=O)(=O)NC(=O)Nc1nc(C)nc(OC)n1`, which outcome is on record?
A: inactive

Q: With `CCCN(CCC)C(=O)SCC` as the compound, how does the outcome read?
A: inactive

Q: With `CCCCC(CC)COC(=O)c1ccccc1C(=O)O` (configuration not stated) as the compound, how does the outcome read?
A: inactive

Q: `C[C@]12C[C@H](O)[C@H]3[C@@H](CCC4=CC(=O)CC[C@@]43C)[C@@H]1CC[C@@H]2C(=O)CO` was tested. Which outcome did it give?
A: inactive

Q: With `S=C([S-])NCCNC(=S)[S-].[Mn+2]` as the compound, how does the AC50 read?
A: 10 µM (active)

Q: With `O=C(O)C1(C(=O)Nc2ccc(Cl)cc2Cl)CC1` as the compound, how does the outcome read?
A: inactive

Q: How did the AC50 turn out when `C=CCOC(Cn1ccnc1)c1ccc(Cl)cc1Cl` (configuration not stated) was run?
A: 12.3 µM (active)

Q: With `CCCOC(=O)NCCCN(C)C` as the compound, how does the outcome read?
A: inactive

Q: Which outcome does the source give for `COCCO` here?
A: inactive

Q: How did the outcome turn out when `C#CCOC(=O)[C@@H](C)Oc1ccc(Oc2ncc(Cl)cc2F)cc1` was run?
A: inactive

Q: Which AC50 does the source give for `CC(=O)[C@H]1CC[C@H]2[C@@H]3CCC4=CC(=O)CC[C@]4(C)[C@H]3CC[C@]12C` here?
A: 50 µM (active)

Q: Which outcome does the source give for `CCN(CC)C(=O)c1cccc(C)c1` here?
A: inactive

Q: How did the outcome turn out when `COc1c(Cl)ccc(Cl)c1C(=O)O` was run?
A: inactive

Q: `CCCCCOC(=O)COc1cc(N2C(=O)C3=C(CCCC3)C2=O)c(F)cc1Cl` was tested. Which outcome did it give?
A: inactive

Q: Which outcome does the source give for `CCC(C)OC(=O)N1CCCCC1CCO` (configuration not stated) here?
A: inactive

Q: For `CCCCOCCOCCOCc1cc2c(cc1CCC)OCO2`, which outcome is on record?
A: inactive

Q: With `CCOC(=O)COc1cc(-n2ncc(C(F)(F)F)c(C)c2=O)c(F)cc1Cl` as the compound, how does the outcome read?
A: inactive

Q: Which outcome does the source give for `CCCN(CCC)c1c([N+](=O)[O-])cc(C(F)(F)F)c(N)c1[N+](=O)[O-]` here?
A: inactive

Q: With `CC1(C)C(C=C(Cl)Cl)C1C(=O)OCc1cccc(Oc2ccccc2)c1` (configuration not stated) as the compound, how does the outcome read?
A: inactive
